This is an account of results in PubChem BioAssay AID651567 (National Center for Advancing Translational Sciences (NCATS), 2012).

The campaign covered roughly 1,200 compounds. About 10 (0.8%) were called active. About 4% were inconclusive and are not listed. This excerpt belongs to a sample that is enriched for actives. Values without a mark were called inactive. The call rests on the fitted dose curve; in most records, active means well fitted inhibition curve with a large enough effect; inconclusive means small, poorly fitted or top-dose-only effect; inactive means no such curve, though single readings can be large or run the other way.
On the % scale 0 is the no-effect control and ±100 the full control effect; potency means the concentration at half of the fitted maximal effect.

The test can be described thus: qHTS Assay to Find Inhibitors of Chronic Active B-Cell Receptor Signaling: Hit Validation in OCI-Ly3 Assay. The note with it: OCI-Ly3 IkB-luciferase reporter, Chroma-Glo luminescence, 4 h; series mostly up to 46.1 µM; activity change, negative = inhibition: at the top concentration. From the text: Diffuse large B-cell lymphoma (DLBCL) is the most common category of non-Hodgkin lymphoma, with ~20,000 new cases per year in the United States. DLBCL should be regarded as a collection of different neoplasms. Microarray gene expression analysis has defined two principal types of DLBCL, named for their similarity to normal B cell stages or activation states: a germinal center B-cell (GCB) type, and an activated B-cell (ABC) type. In ABC-DLBCL, a constitutive high-level activity of the NF-kappaB family of transcription factors has been observed (1) and NF-kappaB target genes are more highly expressed in ABC primary tumors than in GCB tumors. Functional studies have shown a constitutive high-level activity of the IkappaB (inhibitor of kappa-B) kinase (IKK) complex. […] Further analysis of DLBCL primary tumors for NF-kappaB target gene expression imply that although CARD11 is required for constitutive IKK activity in all ABC-DLBCL lines, mutations in CARD11 may be the root cause of IKK activation only in lines or tumors with such mutations. In other words, CARD11 mutations may explain NF-kappaB activation in only 10% of ABC-DLBCL cases. […] This process has been termed 'chronic active BCR signaling' (CABS). The goal of this screen is to find small-molecule inhibitors of the CABS pathway found in ABC-DLBCL lines using a cell-based assay that measures IkappaBalpa stability, which has already been extensively validated in the OCI-Ly3 line (PubChem AID:445; REF: 4). […] Hits from the primary screen were tested in this selectivity secondary assay. NIH Molecular Libraries Probe Production Network [MLPCN] NIH Chemical Genomics Center [NCGC] MLPCN Grant: R03 DA031086 PI Name: Dr. R. Eric Davis
Cells were seeded in 1536-well plates at 5000 cells/3ul in IMDM medium containing 0.5% FBS, w/o phenol red, L-glutamine, 25 mM HEPES, 3 mg/ml sodium bicarbonate. After centrifugation for 1 min. at 1000 rpm, 23 nl of compounds or DMSO were delivered to each well using a pin tool. Then 1ul 80ng/ml doxycycline was dispensed into white solid 1536-well plates and the plates were incubated at 37C/5% C02 in a cell incubator for 4 hrs. Then 4 ul Chroma-Glo luminescent substrate mix (Promega) was added to each well. The plate was incubated at R.T. for 10-15 min. The plates were measured on a ViewLux plate reader for green luminescence (540/20 nm filter) and red luminescence (618/8 nm filter). The green and red luminescent signals were corrected for red and green luminescence filter overlap using previously determined filter calibration constants (determined using the procedure outlined in the Promega Technical Manual). The %Activity was determined from the ratio of corrected green/red luminescent values. Green luminescent and ratio %Activity was determined by normalizing to the difference in signal between basal cells (0% Activity) and cells incubated with 10 uM of the proteasome inhibitor MG-132 (100% Activity). Red luminescent %Activity was normalized to the difference between red luminesence in basal cells (0%Activity) and zero luminescence (-100% Activity). Concentration-response curves were fitted to the signals arising from the green luminescence (I-kappa-B-alpha-luciferase fusion; IkB-luc) and the red luminescence (unfused luciferase; luc) as well as the calculated ratio. The concentration-effect curves were then classified based on curve quality (r2), response magnitude and degree of measured activity. Compounds were then categorized based on their concentration-response curves for all three datasets (Ikb-luc, luc and ratio).
A general note: Quantitative high-throughput screening tests each substance at several concentrations.
As for `Cc1ccc(NC(=O)c2ccco2)c([N+](=O)[O-])c1`, the “activity change, negative = inhibition” value was 0.0255%.
`COc1cc2c(cc1OC)-c1cc(NC3CCCCC3)nc(=O)n1CC2`: the “activity change, negative = inhibition” value was -0.939%.
Turning to `ClCc1nc2ccccc2c2ccccc12`, the Potency was 13 µM (active).
`NC(=S)N=Nc1c(O)n(CCCl)c2ccccc12`: the “activity change, negative = inhibition” value was -0.383%.
Same read-out and setting: the result for `CCC1=Nc2cc(C(=O)NCc3ccco3)ccc2Sc2ccccc21` reads -2.12%; that for `CCN(CC)c1ccc(-c2nn3c(-c4n[nH]c5c4CCC5)nnc3s2)cc1`, -7.08%; that for `CCOc1cc(C(=O)N/N=C/C(Br)=C/c2ccccc2)cc(OCC)c1OCC`, -11.1%.
The same measure, in the same setting: the figure for `COC(=O)c1cccc(-n2sc3ccccc3c2=O)c1` is -6.16%.
Same read-out and setting: the figure for `CCOc1cc(/C=C(/C#N)C(=O)Nc2ccc(O)cc2)cc(Br)c1O` is -11.9%; for `CCN1C(=O)C(O)(C2COC(C)(C)CC2=O)c2cc(Br)ccc21` (configuration not stated) it is -6.91%.
Turning to `CCOc1c(Br)cc(CNc2ccc3c(c2)OCCO3)cc1OC`, the “activity change, negative = inhibition” value is -4.18%.
On the same count and under the same terms, the figure for `Cc1cc(Cl)n2c(nc3ccccc32)c1C#N` is -0.275%.
The same measure, in the same setting: the figure for `Cc1ccc(Nc2nc(-c3c(C)nc4ncccn34)cs2)cc1` is -13%; for `COc1cccc(Nc2sc(C(=O)c3ccc(Cl)cc3)c(N)c2C(=O)NCc2ccc(C)cc2)c1` it is -1.56%.
Still for that read-out and setting: the result for `CN(CC(=O)O/N=C(\N)c1ccccn1)S(=O)(=O)c1cc(Cl)ccc1Cl` reads -0.248%.
Consider `CCCCC[C@H](O)/C=C/[C@@H]1[C@@H](C/C=C\CCCC(=O)O)[C@H]2CO[C@@H]1C2`, for which the “activity change, negative = inhibition” value was -0.516%.
On the same count and under the same terms, the result for `Cc1c(CCC(=O)N[C@@H](CCCNC(N)=O)C(=O)O)c(=O)oc2cc3oc4c(c3cc12)CCCC4` reads -0.014%; that for `Cc1cc2nc(/C=C/c3cccnc3)[nH]c2cc1C`, -2.38%; that for `CCOC(=O)c1ccc(NC(=O)Nc2ccon2)cc1`, -4.1%.
The same measure, in the same setting: the figure for `Oc1[nH]c2c(Cl)cc(Cl)cc2c1N=NC(=S)NCC1CCCO1` (configuration not stated) is -26.5%; for `Cc1cccc(NC(=O)c2ccc(C(=O)Nc3cccc(C)c3)nc2)c1` it is -0.935%.
On to `CCOC(=O)CSc1nc(C)c2cccc(C)c2n1`, for which the “activity change, negative = inhibition” value was 0.225%.
`CC1=CC(C)(C)N(S(=O)(=O)c2ccc(C)cc2)c2ccccc21`: the “activity change, negative = inhibition” value was -3.65%.
On the same count and under the same terms, the result for `CCOc1c(OC)cccc1C1CC(=O)Nc2cc(OC)c(OC)cc21` (configuration not stated) reads -0.312%; that for `Clc1cncc(Cl)c1N/N=C/c1ccncc1`, -4.45%; that for `Cc1ccc(NC(=S)N/N=C/c2c(Cl)cccc2Cl)c(C)c1`, -4.26%.
The same measure, in the same setting: the figure for `Cc1cc(=O)c(C(=O)Nc2cccc(N3CCCC3=O)c2)nn1-c1ccccc1Cl` is -0.879%; for `Nc1ncnc2c1ncn2C1OC(C(=O)NC2CC2)C(O)C1O` (configuration not stated) it is -1.22%; for `COc1ccccc1-n1cnc2cc(NCc3cccs3)ccc21` it is 40.4%.
Still for that read-out and setting: the result for `COc1cc(/C=C/c2ccc3cccc(O)c3n2)cc(OC)c1OC` reads 122%; that for `O=[N+]([O-])c1cccnc1SCc1c(F)cccc1Cl`, -1.19%.
On to `O=C(CSc1cccc[n+]1[O-])c1cc(Cl)ccc1Cl`, for which the “activity change, negative = inhibition” value is -6.48%.
Same read-out and setting: the figure for `COc1ccc(C=C2c3ccccc3C(=O)c3ccccc32)c(OC)c1` is -2.64%; for `CC(=O)N1c2ccc(C)cc2C(c2ccccc2)CC1C` (configuration not stated) it is -2.03%; for `CNC(=O)c1cccc(NC(=O)C(C)c2ccc3cc(OC)ccc3c2)c1` (configuration not stated) it is -3.81%.
On the same count and under the same terms, the result for `Cc1ccc(-c2cc(C(=O)N/N=C/c3c(C)nn(-c4ccccc4)c3C)[nH]n2)cc1` reads -14.7%.
On to `OC[C@H]1O[C@@H](n2cnc3c(NC4CCCC4)nc(Cl)nc32)[C@H](O)[C@@H]1O`, for which the “activity change, negative = inhibition” value was -0.38%.
Same read-out and setting: the result for `COc1ccc(/C=C/C(=O)c2cc(F)ccc2OC(=O)c2ccc(OC)c(OC)c2)cc1OC` reads -5.26%; that for `O=C(/C=C/c1ccccc1)c1ccc(NC2=NCCCS2)cc1`, -4.98%; that for `CCCNS(=O)(=O)c1cccc(C(=O)OCc2cc(=O)oc3cc(OC)ccc23)c1`, -16.4%.
On the same count and under the same terms, the result for `COc1ccc(OC)c(C2CC(=O)c3c([nH]c(C(=O)OC(C)C)c3C)C2)c1` (configuration not stated) reads -5.41%; that for `COc1cc2c(c(OC)c1OC)-c1ccc(OC)c(=O)cc1[C@@H](N(C)CC#CCO)CC2`, -1.53%.
As for `COc1cc(/C=C\C(=O)OCn2nnc3ccccc3c2=O)cc(OC)c1OC`, the “activity change, negative = inhibition” value was -4.34%.
Consider `CCOc1ccc(Nc2cc(C)nc(-n3nc(C)cc3C)n2)cc1`, for which the “activity change, negative = inhibition” value was -3.94%.
Still for that read-out and setting: the result for `COC(=O)Nc1nc(-c2ccccc2)c(C(=O)c2ccc(Cl)cc2)s1` reads -1.03%; that for `COc1cc(Cc2nccc3cc(OC)c(OC)cc23)c(NC(C)=O)cc1OC`, -0.252%.
Same read-out and setting: the result for `CCOC(=O)C1=C(O)c2ccccc2C(=O)/C1=C\c1ccc(CC)cc1` reads -7.74%.
Regarding `COc1ccc(-c2noc(CSc3nc(N)c(-c4ccccc4)c(=O)[nH]3)n2)cc1`, the “activity change, negative = inhibition” value is -0.936%.
Same read-out and setting: the figure for `CCOCCOC(=O)c1[nH]c2c(c1C)C(=O)CC(c1ccccc1)C2` (configuration not stated) is -0.56%; for `CCCSc1nc(C)c(C(C)=O)cc1C#N` it is -0.455%.
On to `C=CCNc1ncnc2c1ncn2C1OC(CO)C(O)C1O` (configuration not stated), for which the “activity change, negative = inhibition” value was -1.82%.
The same measure, in the same setting: the result for `Cc1ccc(N=Nc2c(C)[nH]n(C(N)=S)c2=O)cc1` reads 0.657%.
